Measured values from the supplement of paper PMC10981050.
Where “and” joins values, the source holds several entries; their conditions need not be identical. Equal entries are not always repeated. Structures can show the parent of a compound that is named as a salt.

Experiments:
Assay in all cases: cell viability relative to vehicle control; higher = less cytotoxic
Conditions in all cases: 10 µM
K562 = tested on: K562
Procedure, shortened: (§1)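 CRISPR-edited SRSF2 P95 mutant and isogenic wild-type clones of four leukaemia lines were screened against Selleck bioactive, kinase and epigenetic probe libraries, with identity-inconsistent compounds removed. Compounds were acoustically dispensed into 384-well plates at a single 10 µM dose, with 2000 cells in 50 µL medium per well. After 48 h, supernatant was removed and CellTiter-Glo luminescence was read. Viability was expressed as percent of the on-plate DMSO vehicle control, analysed in Genedata Screener.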

MARIMO = tested on: MARIMO
Procedure, shortened: as §1

MOLM14 = tested on: MOLM14
Procedure, shortened: as §1

OCI-AML2 = tested on: OCI-AML2
Procedure, shortened: as §1

| SMILES | cell viability (K562; SRSF2 genotype: SRSF2 P95H/wt) | cell viability (K562; SRSF2 genotype: SRSF2 wt/wt) | cell viability (MARIMO; SRSF2 genotype: SRSF2 P95H/wt) | cell viability (MARIMO; SRSF2 genotype: SRSF2 wt/wt) | cell viability (MOLM14; SRSF2 genotype: SRSF2 P95H/wt) | cell viability (MOLM14; SRSF2 genotype: SRSF2 wt/wt) | cell viability (OCI-AML2; SRSF2 genotype: P95H/wt) | cell viability (OCI-AML2; SRSF2 genotype: wt/wt) |
| --- | --- | --- | --- | --- | --- | --- | --- | --- |
| CN(C)C1C(=O)C(C(N)=O)=C(O)C2(O)C(=O)C3=C(O)c4c(O)cccc4C(C)(O)C3CC12 (stereo not given) [Tetracycline hydrochloride] | 84.5% and 91.2% | 90.4% | 90.7% | 96.3% | 102% | 98.3% | 89.3% | 95.9% |
| CNCC(=O)c1ccc(O)c(O)c1 [Adrenalone HCl] | 97.4% and 92.4% | 98.3% | 91.8% | 92.3% | 88.6% | 94% | 90.5% | 97.5% |
| CC(C)c1cc2c(c(O)c1O)[C@@]1(C(=O)O)CCCC(C)(C)[C@@H]1CC2 [Carnosic acid] | 70.2% and 83.7% | 86.6% | 41.8% | 5.17% | 43.8% | 41.1% | 33.2% | 27.1% |
| CC12NC(Cc3ccccc31)c1ccccc12 (single isomer, unassigned; (+)) [(+)-MK 801 maleate] | 92.8% and 93.5% | 93.2% | 85.7% | 91.7% | 91% | 91.5% | 86.7% | 99.1% |
| CN1C(=O)COc2c(C(=O)NC3CN4CCC3CC4)cc(Cl)cc21 (stereo not given) [Azasetron HCl] | 96.6% and 91.5% | 94.9% | 92.8% | 98.7% | 90.5% | 97.3% | 95.9% | 94.7% |
| COc1cc(C)[nH]c(=O)c1CNC(=O)c1c(C)n([C@H](C)C2CCOCC2)c2ccccc12 | 111% and 102% | 94.9% | 106% | 118% | 103% | 101% | 106% | 104% |
| CCc1c2c(nc3ccccc13)-c1cc3c(c(=O)n1C2)COC(=O)[C@]3(O)CC [7-Ethylcamptothecin] | 7.64% and 19.6% | 10.4% | 5.75% | 3.52% | 0.48% | 0.48% | 0.36% | 0.82% |
| Fc1cc(F)c2c(c1)[C@H]1C=CC[C@H]1C(c1cccnc1)N2 (stereo not given in full) [Golgicide A] | 25.9% and 36.2% | 32.3% | 14.1% | 27.5% | 46.3% | 68.2% | 12.2% | 22.5% |
| CC(=O)O[C@H]1C[C@H](O[C@H]2[C@@H](O)C[C@H](O[C@H]3[C@@H](O)C[C@H](O[C@H]4CC[C@@]5(C)[C@H](CC[C@@H]6[C@@H]5C[C@@H](O)[C@]5(C)[C@@H](C7=CC(=O)OC7)CC[C@]65O)C4)O[C@@H]3C)O[C@@H]2C)O[C@H](C)[C@H]1O[C@@H]1O[C@H](CO)[C@@H](O)[C@H](O)[C@H]1O [Lanatoside C] | 10.1% and 11.2% | 12.5% | 14.9% | 5.1% | 4.2% | 0.9% | 0.9% | 3.5% |
| O=[N+]([O-])c1ncc[nH]1 [Azomycin (2-Nitroimidazole)] | 102% and 103% | 101% | 101% | 101% | 95.3% | 100% | 97.8% | 96.8% |
| C[N+](C)(C)CCCCCCCCCC[N+](C)(C)C [Decamethonium Bromide] | 100% and 109% | 111% | 98.9% | 102% | 102% | 101% | 120% | 102% |
| CC(=O)OC1CN2CCC1CC2 (stereo not given) [Aceclidine HCl] | 99.8% and 104% | 100% | 104% | 112% | 104% | 106% | 102% | 105% |
| COc1ccc2c(c1)[nH]c1c(C)nccc12 [Harmine hydrochloride] | 88.3% and 94.7% | 92.7% | 79.5% | 87.7% | 54.3% | 66.8% | 38.1% | 49.9% |
| C[C@H]1CCC/C=C/[C@@H]2C[C@H](O)C[C@H]2[C@H](O)/C=C/C(=O)O1 [Brefeldin A] | 19% and 24.5% | 24.1% | 9.22% | 6.8% | 6.71% | 4.1% | 4.83% | 18.7% |
| COP(=O)(OC)SCn1c(=O)oc2cc(Cl)cnc21 [Azamethiphos] | 55.4% and 71.8% | 78.9% | 48.4% | 58.3% | 93.3% | 107% | 110% | 106% |
| CC(C)NCC(O)c1ccccc1Cl (stereo not given) [Clorprenaline HCL] | 98.2% and 96.8% | 104% | 98.2% | 107% | 95.2% | 101% | 108% | 99.1% |
| C[C@@H]1CC[C@@]2(OC1)O[C@H]1C[C@H]3[C@@H]4CC=C5C[C@@H](O[C@@H]6O[C@H](CO)[C@@H](O[C@@H]7O[C@@H](C)[C@H](O)[C@@H](O)[C@H]7O)[C@H](O)[C@H]6O[C@@H]6O[C@@H](C)[C@H](O)[C@@H](O)[C@H]6O)CC[C@]5(C)[C@H]4CC[C@]3(C)[C@H]1[C@@H]2C [Dioscin (Collettiside III)] | 0.8% and 0.73% | 0.55% | 1.89% | 0.64% | 0.47% | 0.55% | 0.51% | 0.51% |
| CN(C)[C@@H]1C(=O)C(C(N)=O)=C(O)[C@@]2(O)C(=O)C3=C(O)c4c(O)ccc(Cl)c4[C@@](C)(O)[C@H]3C[C@@H]12 [Chlortetracycline HCl] | 106% and 108% | 107% | 105% | 108% | 105% | 105% | 102% | 103% |
| COc1ccc2c(c1OC)CN1CCc3cc4c(cc3C1C2)OCO4 (stereo not given) [Tetrahydroberberine] | 86.9% and 87% | 81.9% | 69.8% | 85% | 81.2% | 86.6% | 73% | 72.8% |
| c1cc2c(cc1[C@H]1OC[C@H]3[C@@H]1CO[C@H]3c1ccc3c(c1)OCO3)OCO2 [Asarinin] | 99.6% and 99.4% | 102% | 91.7% | 104% | 100% | 103% | 89.1% | 89.4% |

| SMILES | cell viability (K562; SRSF2 genotype: SRSF2 P95H/wt) | cell viability (K562; SRSF2 genotype: SRSF2 wt/wt) | cell viability (MARIMO; SRSF2 genotype: SRSF2 P95H/wt) | cell viability (MARIMO; SRSF2 genotype: SRSF2 wt/wt) | cell viability (MOLM14; SRSF2 genotype: SRSF2 P95H/wt) | cell viability (MOLM14; SRSF2 genotype: SRSF2 wt/wt) | cell viability (OCI-AML2; SRSF2 genotype: P95H/wt) | cell viability (OCI-AML2; SRSF2 genotype: wt/wt) |
| --- | --- | --- | --- | --- | --- | --- | --- | --- |
| Cc1cccc(C(C)c2c[nH]cn2)c1C (stereo not given) [Medetomidine HCl] | 97.2% and 99.8% | 95.1% | 95.1% | 107% | 101% | 102% | 97% | 113% |
| Cc1sc2c(c1C)C(c1ccc(Cl)cc1)=N[C@@H](CC(=O)Nc1ccc(O)cc1)c1nnc(C)n1-2 | 60.9% and 68.8% | 71.9% | 27.3% | 35.8% | 18% | 14.1% | 17.7% | 32.3% |
| CCC(COC(=O)c1cc(OC)c(OC)c(OC)c1)(c1ccccc1)N(C)C (stereo not given) [Trimebutine maleate] | 99% and 90.6% | 98.2% | 87.9% | 90.3% | 88.9% | 98.2% | 89.9% | 97.4% |
| C[C@]12CC[C@H](O)CC1=CC[C@@H]1[C@@H]2CC[C@]2(C)C(=O)CC[C@@H]12 [Dehydroepiandrosterone (DHEA)] | 89.1% and 108% | 102% | 98.1% | 101% | 108% | 103% | 110% | 93.2% |
| C[C@]12CC[C@H](O)C[C@@H]1CC[C@@H]1[C@@H]2CC[C@]2(C)C(=O)CC[C@@H]12 | 94.7% and 104% | 104% | 98.9% | 108% | 98.5% | 107% | 106% | 97.3% |
| COc1cc(OC)c(OC)cc1C=O [Asaraldehyde (Asaronaldehyde)] | 110% and 107% | 106% | 100% | 114% | 110% | 105% | 102% | 105% |
| c1csc(-c2ccc(-c3cccs3)s2)c1 [2,2':5',2''-Terthiophene] | 95.8% and 89.3% | 97.1% | 88.1% | 100% | 91.7% | 98.7% | 84.6% | 85.4% |
| CC(=O)O[C@H]1C[C@@H]2CC[C@@H]3[C@H](CC[C@@]4(C)[C@H]3C[C@H]([N+]3(C)CCCCC3)[C@@H]4OC(C)=O)[C@@]2(C)C[C@@H]1[N+]1(C)CCCCC1 [Pancuronium dibromide] | 101% and 96.7% | 91.6% | 96% | 99.3% | 103% | 102% | 97.4% | 101% |
| NCC(O)c1ccc(O)cc1 (racemic) [(+,-)-Octopamine HCl] | 91.4% and 95.7% | 97.6% | 96.5% | 96.5% | 99.5% | 96.8% | 93.1% | 97.3% |
| C=C[C@H]1CN2CC[C@@]3(C(=O)Nc4ccccc43)[C@@H]2C[C@@H]1/C(=C\OC)C(=O)OC [Isocorynoxeine] | 81.8% and 92.6% | 82.3% | 77.4% | 72.7% | 84.4% | 79.5% | 88.2% | 83.3% |
| CC1CCC2N(C1)CC1C3CC4C(CC(=O)C5CC(O)CCC54C)C3CCC1C2(C)O (stereo not given) [Peiminine] | 92.5% and 90.8% | 86.1% | 107% | 109% | 87% | 75.6% | 46.2% | 58.8% |
| Cc1ccccc1-n1c(CF)nc2ccc(N)cc2c1=O [Afloqualone] | 88.1% and 90.6% | 86.5% | 84.5% | 95.7% | 93.2% | 96.2% | 110% | 94.4% |
| C=C(C)[C@H]1Cc2c(ccc3c2O[C@@H]2COc4cc(OC)c(OC)cc4[C@@H]2C3=O)O1 [Rotenone (Barbasco)] | 12.8% and 22.4% | 23.4% | 5.86% | 10.5% | 15.6% | 3.2% | 9.69% | 13.8% |
| COc1cc2c3c(c1OC)-c1ccccc1C[C@H]3N(C)CC2 [Nuciferine] | 102% and 108% | 102% | 102% | 108% | 102% | 104% | 96.3% | 106% |
| CCCC[N+]1(C)[C@@H]2CC(OC(=O)[C@H](CO)c3ccccc3)C[C@H]1[C@@H]1O[C@@H]12 (stereo not given in full) [Butylscopolamine bromide (Scopolamine butylb] | 108% and 95.5% | 97.8% | 102% | 110% | 97.5% | 103% | 94.3% | 105% |
| CCC1=C[C@H]2CN3CCc4c([nH]c5ccccc45)[C@](C(=O)OC)(C2)[C@H]13 [Catharanthine] | 92.4% and 94% | 95.2% | 81% | 86.6% | 87.8% | 95.5% | 92% | 96.2% |
| CCN(CC)CCOC(=O)C(O)(c1ccccc1)c1ccccc1 [Benactyzine hydrochloride] | 87.1% and 93% | 84.2% | 93% | 98.4% | 92.6% | 94.4% | 89.8% | 92.6% |
| CN1C(=O)[C@@]23C[C@]4([C@]56C[C@@]78SS[C@@](CO)(C(=O)N7[C@H]5Nc5ccccc56)N(C)C8=O)c5ccccc5N[C@@H]4N2C(=O)[C@]1(CO)SS3 [Chaetocin] | 0.42% and 0.29% | 0.65% | 0.27% | 0.33% | 0.25% | 0.28% | 0.23% | 0.24% |
| CN(C)C(=O)Oc1ccc[n+](C)c1 [Pyridostigmine Bromide (Mestinon)] | 93.7% and 96.7% | 95.9% | 93.5% | 98.7% | 96.6% | 94.3% | 93.2% | 97% |
| CCC1(c2ccc(N)cc2)CCC(=O)NC1=O (stereo not given) [Aminoglutethimide (Cytadren)] | 98.1% and 103% | 110% | 96.7% | 101% | 99.8% | 103% | 107% | 108% |
